Results as given in PubChem BioAssay (NCI).
This is part of a sample that, as a whole, favours compounds with a hit. Of some 79,000 tested, about 15% had one in any assay. Activity calls are given as the source filed them. No stated cut-off is given here; in the data, active means growth inhibition above about 70%; inactive means the rest.

Test: NCI Yeast Anticancer Drug Screen. Data for the CLN2oe strain (AID 163);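 further: 0% = growth of vehicle-only control cultures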
Settings: S. cerevisiae CLN2oe strain, active compounds read high
Description: Growth inhibition of yeast strains with defined genetic alterations is measured as a screen for potential anti-cancer activity. Selected strains with alterations in DNA damage repair or cell cycle control were exposed to compounds and growth inhibition was measured relative to vehicle treated controls. The strain used in this assay is CLN2oe

Measured: growth inhibition

CCOC(=O)c1sc2[n+](c1C)C(=O)/C(=C/c1cc(OC)c(OC)c(OC)c1)S2
inactive: at 1.2 µM 11% | at 3.7 µM 5% | at 11.0 µM 26%
active: at 33.0 µM 76% | at 100.0 µM 83%

OC1C#CCSCC#C/C=C\1 (stereo not given)
active: at 100.0 µM 77%
inactive: at 1.2 µM -22% | at 3.7 µM 3% | at 11.0 µM -15% | at 33.0 µM -3%

Cc1ccc(Cl)c2c(=O)c3ccccc3[nH]c12
inactive: at 1.2 µM -4% | at 3.7 µM -5% | at 11.0 µM -4% | at 33.0 µM -2% | at 100.0 µM -12%

O=Cn1c2ccccc2c2ccccc21
inactive: at 1.2 µM -12% | at 3.7 µM -15% | at 11.0 µM 1% | at 33.0 µM -21% | at 100.0 µM 39%

c1cc(Nc2ccc3c(c2)OCO3)c2cc(C3CCCCC3)ccc2n1
inactive: at 1.2 µM 1% | at 3.7 µM 3% | at 11.0 µM -1% | at 33.0 µM 4% | at 100.0 µM 52%

CN1CCN(c2ccc3nc(-c4ccc5nc(-c6ccc(O)cc6)[nH]c5c4)[nH]c3c2)CC1
active: at 11.0 µM 97% | at 33.0 µM 98% | at 100.0 µM 98%
inactive: at 1.2 µM 9% | at 3.7 µM 6%

S=c1[nH]nc(Cc2ccccc2)c(=S)[nH]1
active: at 33.0 µM 91% | at 100.0 µM 96%
inactive: at 1.2 µM 26% | at 3.7 µM 25% | at 11.0 µM 35%

Cc1ccc2nc(N/N=C/c3ccc(C)s3)cc(C)c2c1
active: at 33.0 µM 99% | at 100.0 µM 93%
inactive: at 1.2 µM 5% | at 3.7 µM -5% | at 11.0 µM 7%
